D1 antag: blocks dopamine activation of the human D1 receptor. P21728. HEK293 TREx D1 cells, calcium flux, dopamine EC80; hits give low values. activity change, negative = inhibition, % at 10 µM. 360,000 tested, 3.2% active. AID 504652; in the data active = activity change below about -30%; also: % is scaled to controls: 0 for no effect and ±100 for the full control effect
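Tetracycline-induced HEK293 Trex D1 cells, force-coupled to calcium, dye-loaded; compounds added and read 180 s, then EC80 dopamine added and calcium flux tracked kinetically another 180 s.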
D1 potentiator: enhances dopamine response at the human D1 receptor | P21728 | HEK293 TREx D1 cells, calcium flux, dopamine EC20 potentiation | potentiation, % at 10 µM | 360,000 tested, 0.036% active; in the data active = potentiation above about 30%; also: 0% is about no effect
TRHR ag: agonists of human TRH receptor. P34981. TRHR cells, calcium flux fluo-8, FDSS agonist mode. activation, % at 2 µM. 360,000 tested, 0.18% active. AID 493084; also: 0% is about no effect
Target sequence (P34981 whole entry, looked up): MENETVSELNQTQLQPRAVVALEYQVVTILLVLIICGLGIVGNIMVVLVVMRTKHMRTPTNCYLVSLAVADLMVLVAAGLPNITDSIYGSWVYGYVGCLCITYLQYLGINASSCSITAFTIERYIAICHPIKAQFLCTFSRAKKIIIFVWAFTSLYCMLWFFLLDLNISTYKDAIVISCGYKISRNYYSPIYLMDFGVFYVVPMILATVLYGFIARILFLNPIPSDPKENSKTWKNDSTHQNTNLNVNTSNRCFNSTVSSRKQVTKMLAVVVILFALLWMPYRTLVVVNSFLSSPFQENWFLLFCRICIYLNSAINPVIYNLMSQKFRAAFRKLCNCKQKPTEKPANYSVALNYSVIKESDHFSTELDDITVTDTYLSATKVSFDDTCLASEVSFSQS
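In this calcium-flux screen, cells bearing human TRHR are dye-loaded with fluo-8, baselined for 10 cycles, then exposed to library compounds; positive kinetic calcium responses during the agonist phase mark hits, with TRH as control.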
TRHR PAM: TRH receptor (human) allosteric enhancement | P34981 | TRHR cells, fluo-8 calcium fluorescence, EC20 TRH enhancement | enhancement, % at 2 µM | 360,000 tested, 0.66% active; in the data active = enhancement above about 30%; also: 0% is about no effect
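Enhancer read-out: after compound pinning and an initial kinetic agonist-mode read, an EC20 of TRH (10 nM final) was injected and fluo-8 calcium signal (Ex 480/Em 530) followed at 1 s/cycle for 100 cycles in TRHR-expressing cells.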
D1 agonist: activates the human D1 dopamine receptor; AID 504660; HEK293 T-REx D1 cells, calcium flux, agonist mode; P21728; activation, % at 2 µM; 360,000 tested, 1% active; also: 0% is about no effect
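Inducible HEK293 T-REx D1 cells, force-coupled to calcium signalling, were plated at 4000 cells/well with tetracycline and held overnight at 30 C. After no-wash calcium dye loading, compound-evoked calcium rise over 180 s flagged agonists.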
Numbers without * were called inactive; . = no result given. Most compounds without a hit are left out; they make up all but 4.7% or so of the library. Rule as the data show it, unless noted: active = activation above about 30%; inactive = the rest.

SMILES	D1 antag	D1 potentiator	TRHR ag	TRHR PAM	D1 agonist
COc1ccccc1CNc1nc(-c2cc(C)n(C)c2C)cs1	-45.8*	1.1	0.9	-6.0	3.9
NS(=O)(=O)c1ccc(CCNCc2cc(Br)ccc2OCc2ccccc2)cc1	-34.1*	-0.8	0.2	-2.8	34.2*
c1ccc(SCCOCCN2CCc3ccccc3C2)cc1	-47.8*	-9.3	-0.3	6.4	3.4
COc1ccc(CCC(=O)NC2CC(=O)N(c3ccc(F)cc3)C2)cc1 (configuration not stated)	.	1.0	0.6	4.8	-2.1
CC1=C(C(=O)OC2CCCC2)C(c2ccc(F)cc2F)CC(=O)N1 (configuration not stated)	-32.6*	-3.0	-1.3	-2.2	18.6
CC(C)(C)C(=O)NC(=S)NNC(=O)c1sc2ccccc2c1Cl	46.0	56.0*	-2.1	3.9	445.6*
CCc1ccc(CNC(=O)CCn2c(=O)c3cccn3c3ccc(F)cc32)cc1	-5.0	-4.3	-0.4	6.6	1.3
COc1ccc(NC(=O)/C(C#N)=C\c2ccc(N3CCOCC3)o2)cc1	-20.4	-0.1	74.6*	0.6	212.9*
COc1ccc(C(=O)Nc2ccc(NC(=O)CSc3nnc(-c4ccncc4)n3C)cc2)cc1	7.6	0.3	1.4	3.5	2.6
O=C(CSCc1ccc(F)cc1)N1CCN(c2ccccc2F)CC1	-57.8*	-2.1	-0.9	-1.4	1.3
Cn1c(CN2CCN(C(=O)c3ccccc3Cl)CC2)nc2cc([N+](=O)[O-])ccc21	-77.0*	-3.9	1.1	1.1	1.8
O=C(NCCc1csc(-c2ccc(F)cc2)n1)c1cccc(F)c1	-55.5*	-4.4	-0.4	-0.1	7.4
CCCCNS(=O)(=O)c1ccc2nc(-c3cccnc3)cc(C(=O)NCCC)c2c1	-2.4	-5.4	-0.5	-2.2	-0.6
COc1ccc(C(=O)COC(=O)CCN2C(=O)C3C4CC(C(Br)C4Br)C3C2=O)cc1 (configuration not stated)	5.5	-4.3	0.1	17.4	1.4
COc1ccc2oc(-c3cccc(NC(=O)c4cc([N+](=O)[O-])ccc4N4CCOCC4)c3)nc2c1	2.5	-2.0	2.1	5.9	0.0
Cc1ccc(Nc2cc(C(=O)NC3CCCC3)c3ccccc3n2)cc1C	-15.7	-2.7	0.0	-4.8	-0.5
CCC(=O)N(CC)c1nc(-c2ccc(OC)cc2)cs1	-47.1*	-0.8	-0.3	-5.2	112.7*
C/C(=N\NC(=O)c1cccc(N/N=C(\C)c2ccccc2)c1)c1ccccc1	-11.7	-13.5	2.0	-9.8	-0.8
CCS(=O)(=O)N1CCc2cc(C(=O)NC(C)c3ccccc3)ccc21 (configuration not stated)	-12.1	-3.2	-0.3	1.5	5.0
Cc1ccc(S(=O)(=O)Nc2ccc3c(c2)n(C)c(=O)n3C)c(C)c1	-12.4	-5.6	-0.2	1.9	7.5
CNS(=O)(=O)c1cccc(C(=O)OCC(=O)c2c(N)n(C)c(=O)n(C)c2=O)c1	-32.4*	0.2	-1.3	4.4	3.8
O=C(Oc1ccccc1F)c1nc(SCc2ccc(F)cc2)ncc1Cl	-14.1	-2.4	-0.7	-0.6	-1.2
CC1=C(C(=O)OC2CCCCCC2)C(c2cccc(Cl)c2)CC(=O)N1 (configuration not stated)	0.2	-1.4	-1.5	2.3	13.0
Cc1ccc(-c2cc3ncc(C(=O)c4cc([N+](=O)[O-])ccc4O)cn3n2)cc1	9.7	-4.5	3.6	-1.0	12.2
c1ccc(COc2ccc(OCCN3CCCCC3)cc2)cc1	-31.3*	-3.8	4.6	3.2	43.3*
SMILES	D1 antag	D1 potentiator	TRHR ag	TRHR PAM	D1 agonist
O=C(Nc1nnc(/C=C/c2ccccc2)s1)c1ccco1	3.7	-8.0	0.5	34.3*	1.5
Cc1c(C(=O)N2CCCCCC2)c(S(=O)(=O)Nc2ccc(OC(F)(F)F)cc2)c(C)n1C	3.6	2.0	0.1	2.1	8.6
CCS(=O)(=O)c1ccc(-c2csc(-c3ccc(Cl)cc3)n2)c(Cl)c1Cl	-33.1*	-5.5	0.9	16.7	1.8
CCOc1ccccc1NC(=O)CSC1=Nc2ccccc2C2=NC(CC(=O)NC3CCCCC3)C(=O)N12 (configuration not stated)	9.0	2.4	-0.7	-7.2	-0.6
COc1ccc(NC(=O)CSc2ncnc3c2nnn3-c2ccc(F)cc2)c(OC)c1	-34.2*	-4.5	0.6	-4.8	2.4
CCCNC(=O)c1ccc2c(=O)c(O)c(-c3ccc(C)cc3)[nH]c2c1	-92.6*	-9.4	4.1	-6.1	6.2
COc1ccc(/C=C/C(=O)N2c3ccccc3Sc3ccc(C(F)(F)F)cc32)cc1	-39.9*	-8.4	0.3	33.5*	12.8
CCCn1ccc2c(OCC(=O)Nc3cc(C)ccc3C)cccc2c1=O	.	-4.0	-0.3	22.9	45.5*
CC(=O)c1[nH]c(C)c(C(=O)NCc2ccc(Cl)cc2)c1C	2.3	-1.2	-0.7	-3.1	38.8*
Cc1ccc(NC(=O)Cn2nc(C)c([N+](=O)[O-])c2C)cc1Cl	-0.1	-13.4	0.8	-0.4	16.9
COc1ccc(-c2nn(C)c3sc(C(=O)Nc4cccc(F)c4)cc23)cc1OC	-0.4	-6.2	-0.7	-3.1	6.9
CC(C)c1ccc(Nc2c(-c3ccccn3)nc3ccccn23)cc1	-34.0*	0.5	-0.2	-5.8	4.0
COc1ccc2c(CNCCc3cccs3)c(C(=O)O)n(Cc3ccccc3C)c2c1	20.9	-0.6	-0.6	-3.5	4.4
Cc1ccccc1CNC(=O)Nc1ccc(Cl)cc1	-46.2*	-5.5	-0.2	6.0	4.3
CN(C)CCCN(C(=O)c1ccc2c(c1)CCCC2)c1nc2cc3c(cc2s1)OCO3	-27.4	-1.6	1.0	2.0	39.5*
CC(C)CCNS(=O)(=O)c1ccc(N2CCCCS2(=O)=O)cc1	-17.2	0.8	0.7	-1.9	16.3
Cc1cc(OCC(=O)NC(C)C)cc(C)c1Cl	-31.5*	-4.6	-1.1	0.3	6.1
Cn1c2ccccc2c(=O)c2c(=O)n(-c3ccccc3)c(C3CCCCC3)nc21	69.7	19.4	-0.9	5.9	1.0
Cc1ccc(C)c(NC(=O)CSc2c3c(nc4ccc(Cl)cc24)CCCC3)c1	-2.7	1.7	-0.4	-1.8	1.6
COc1cc(OC)cc(-c2cc3nc(C)c(CCC(=O)Nc4ccc(F)c(Cl)c4)c(C)n3n2)c1	-8.8	-2.1	-0.1	-1.6	2.0
CCC(=O)NNC(=O)CCC(=O)Nc1ccccc1	-11.1	-5.5	0.0	-0.4	3.7
